86 compounds from PubChem BioAssay (NCI) can be followed below.

“And” between values parts separate entries of the source, which are not always exact repeats. Equal values may be shown once. The panel holds about 83,000 compounds, 20% with a hit somewhere; the sample as a whole holds those more often.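 Cell lines were cultured in 96-well plates, exposed to a single compound concentration, and assessed for percent growth 48 hours later.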 A number with no mark means an inactive call. The source made the active and inactive calls. The calls were made as follows: active = growth percent below 10; inactive = the rest.

This test has as its system MDA-MB-468 breast. Nature of the test: NCI-60 one-dose screen, 48 h (100 = growth as untreated, 0 = no growth, -100 = all killed). The following applies: 10 µM unless noted.

As to `FCc1nc2nc(Cl)c(Cl)nc2[nH]1`, the growth was 93.2%.

On to `COc1ccc(-n2[nH]c3c(cnc4ccccc43)c2=O)cc1`, for which the growth was 108% and 99.5%.

Take `c1ccc(Sc2ncccn2)nc1`: the growth is 97%.

Consider `O=C(Cn1cc(-c2ccccc2)nn1)Nc1nc(-c2ccc(Cl)cc2)cs1`, for which the growth is 92.6%.

With `CCCCCCCCCCCCCCCCCC1=NC(C)(C)CN1CCO`, the growth was -69% (active).

On to `C[C@]12O[C@H](C[C@]1(O)CO)n1c3ccccc3c3c4c(c5c6ccccc6n2c5c31)CNC4=O`, for which the growth was -47.5% (active).

Regarding `c1cnc2[nH]cc(-c3csc(-c4cn(CCCN5CCOCC5)c5ccccc45)n3)c2c1`, the growth was 26.2%.

`Nc1nc(Cn2c(-c3nonc3N)nc3ccccc32)nc(N2CCCCC2)n1`: the growth was 72.8%.

`C[C@]12CCc3nc(Nc4ccccc4)sc3C1=CC[C@@H]1[C@@H]2CC[C@]2(C)/C(=N/NC(N)=S)CC[C@@H]12`: the growth was 14.9%.

As to `COc1cc(C(=O)/C=C/c2ccc3nc(-c4cc(F)cc(F)c4)sc3c2)cc(OC)c1OC`, the growth is 120%.

With `Cc1ccccc1NC(=O)c1sc2nc3c(cc2c1N)C(=O)CCC3`, the growth is -4.56% (active).

In the case of `NC(=O)c1cc(Cl)ccc1NC(=O)COc1ccccc1`, the growth is 21%.

For `Cc1nn(-c2ccc(Cl)cc2)c(=O)n1CCOc1ccccc1Cl`, the growth was 105%.

Take `CNC(=O)c1cc(Oc2ccc3nc(NC(=O)Nc4ccc(F)cc4F)sc3c2)ccn1`: the growth was 51.2%.

Regarding `Cc1ccc(S(=O)(=O)Nc2ccc3cc([N+](=O)[O-])ccc3c2[N+](=O)[O-])cc1`, the growth is 54% and 88.5%.

In the case of `CCCCCCC(CC#N)(CCC)CCCC` (stereo unspecified), the growth is 101%.

Regarding `Cc1cc(NCc2cc(Nc3ccnc4cc(Cl)ccc34)ccc2F)nc(N2CCN(c3ccccc3)CC2)n1`, the growth is 30.2%.

As to `O=C(c1ccccc1)c1cccc(C(Br)Br)c1`, the growth was 92.5%.

Turning to `O=c1cc(N2CCOCC2)oc2c(-c3ccc4c(c3)OCCO4)csc12`, the growth is -4.24% (active).

Regarding `CCCCCCCCN(CCCCCCCC)CC(O)c1ccc(Cl)c(C)c1Cl` (stereo unspecified), the growth was 105%.

`Clc1ccc2c(NCCNc3nc(-c4ccccc4)cc(-c4ccccc4)n3)ccnc2c1`: the growth was -53.8% (active).

Consider `CC(C)(C)CC(C)(C)Nc1c(-c2c(O)c3ccccc3oc2=O)nc2sc3ccccc3n12`, for which the growth is 22.4%.

Consider `O=C(CCCCCCN1CC(=O)N2[C@@H](C3CCCCC3)c3[nH]c4ccccc4c3C[C@H]2C1=O)NO`, for which the growth is 64.3%.

As for `S=C(Nc1ccc(-c2nc(N3CCOCC3)c3cccn3n2)cc1)Nc1cccnc1`, the growth was 34.8%.

Turning to `CN(C)C(C(N)=O)c1ccc(Cl)cc1` (stereo unspecified), the growth is 99.2%.

Regarding `S=P(N1CC1)(N1CC1)N1CC1`, the growth was 106% and 67.8%.

Consider `CN1CCN(c2ccc(Nc3nc(NCCNC(=O)c4ccccc4)c4sccc4n3)cc2)CC1`, for which the growth is 45.3%.

For `COc1ccc2c(=O)c(OC)c(-c3cc(OC)c(OC)c(OC)c3)oc2c1`, the growth is 86.5%.

For the compound `CCCCCCCCc1ccc(OCCOCC[N+](C)(C)CC)cc1` (tested in a mixture with another compound), the growth is -11.3% (active).

As for `COc1ccccc1-n1c(-c2ccc(O)cc2C)cn2c3c(=O)[nH]c(=O)n(C)c3nc12`, the growth is 88.6%.

On to `COc1cc(/C=C2\CCCC3=C2N=C2SC=NN2C3c2cc(OC)c(OC)c(OC)c2)cc(OC)c1OC` (stereo unspecified), for which the growth was 18.1%.

Take `CC(=O)Nc1cscc1NC(C)=O`: the growth is 95.1%.

Regarding `CCCCCCCC/C=C\CCCCCCCCOc1cccc(CC(=O)NCC[N+]2(C)CCCC2)c1`, the growth was 71.8%.

Consider `O=C1NC(=C(Cl)Cl)/C(=N\S(=O)(=O)NCc2ccccc2)N1`, for which the growth is 45.1%.

Regarding `N#Cc1c(-c2ccccc2)cc(-c2ccccc2)n(CCC(=O)O)c1=O`, the growth was 26.6%.

On to `COc1ncnc2c1ncn2C/C(Br)=C(\Br)CCl`, for which the growth is 16.9%.

With `CCCCN1C(=O)CC(SC2CC(=O)N(CCCC)C2=O)C1=O` (stereo unspecified), the growth was 105%.

As for `O=C(Nc1ccc(N=Nc2ccccc2)cc1)c1cccc2ccccc12`, the growth was 41.9%.

Turning to `COc1cc2c(cc1OC)C(Sc1ccc(F)cc1)c1c(nc(N)c(C#N)c1N)O2` (stereo unspecified), the growth was -56.4% (active).

`N#C/C(=C\c1cn(Cc2ccccc2)c2ccccc12)C(=O)Nc1ncc(Cc2ccccc2Cl)s1`: the growth was -14.7% (active).

On to `CSc1nc2c(c(=O)[nH]1)C(c1ccc(Cl)cc1)C1=C(N2)/C(=C/c2ccc(Cl)cc2)CNC1` (stereo unspecified), for which the growth was 48.4%.

`CC(=O)OC(C)COc1ccc(-c2ccccc2)cc1` (stereo unspecified): the growth was 98.4%.

With `O=C1NC(=S)S/C1=C\c1cc(Br)ccc1O`, the growth is 112%.

Take `Cc1ccc[n+](CCC(N)=O)c1`: the growth is 108%.

Turning to `CC(=O)N1N=C(c2ccc(C(F)(F)F)cc2)CC1c1ccc2c(c1)OCO2` (stereo unspecified), the growth is 93.8%.

Take `CC1(C)[C@@H](O)CC[C@]2(C)[C@H]3CC[C@@H]4[C@H]5[C@H](C(=O)/C=C\c6ccccn6)CC[C@]5(O)CC[C@@]4(C)[C@]3(C)CC[C@@H]12`: the growth was 23.8%.

On to `NC(N)=N/N=C(/c1ccccc1)c1ccc(N)cc1`, for which the growth is 119%.

Take `CCC(C)C1NC(=O)c2nc(oc2-c2ccccc2)-c2csc(n2)-c2csc(n2)-c2nc(oc2C)-c2coc(n2)CNC(=O)C(C(C)CC)NC1=O` (stereo unspecified): the growth is -76.9% (active).

In the case of `CCN(CC)CCCNc1c2ccc(Cl)cc2nc2ccc(OC)cc12`, the growth is -34.6% (active).

`COc1ccc(S(=O)(=O)N2CCCCCC2)cc1NC(=O)c1[nH]c(C)c2c1CCCCC2=O`: the growth was 4% (active).

In the case of `Cc1cccc(-c2nc(Nc3ccc4ncsc4c3)c3ccccc3n2)n1`, the growth is 72.3%.

As for `O=C1C2=C(Nc3cc([N+](=O)[O-])ccc3N2)OC1c1c2ccccc2cc2ccccc12` (stereo unspecified), the growth is 37.3%.

In the case of `COc1ccc(-c2ccccc2)cc1-c1c(Nc2cc(Cl)cc(Cl)c2O)c(=O)c1=O`, the growth is -3.49% (active).

In the case of `CNc1ccc(Nc2ccc(S(=O)(=O)O)cc2)c2c1C(=O)c1ccccc1C2=O`, the growth was 98.6%.

For the compound `COC(=O)CNC(=O)c1ccc(NC(=O)c2[nH]c(C)c(Cl)c2Cl)c(O[C@H]2CCNC2)c1`, the growth was 112%.

With `COc1ccc(N(C)c2nc(Cl)nc3cnn(C)c23)cc1`, the growth is 26.9%.

Take `CN(C)S(=O)(=O)n1cnc([C@@H]2[C@@H]3C(=O)OC[C@@H]3C[C@]23N=CN(Cc2ccccc2)C3=O)c1`: the growth is 97.2%.

On to `O=C(CN1C(=O)NC2NC(=O)NC21)N/N=C/c1ccccc1[N+](=O)[O-]` (stereo unspecified), for which the growth is 98.5%.

In the case of `CC1=C(NCCN2CCCC2)C(=O)c2c(OCc3cccc(Cl)c3)cccc2C1=O`, the growth was 69.6%.

On to `CCCCOC(=O)OCc1cc(=O)c(O)co1`, for which the growth is 97.5%.

As to `COc1nc2c(c(=O)n1C)CN(c1ccccc1)C(=O)C(C)N2` (stereo unspecified), the growth was 86.3%.

With `COc1ccc(Cl)cc1NC(=O)c1cc2c(n1C)-c1nc(NC(=O)C(C)(C)C)sc1CC2`, the growth is 96.7%.

Consider `COC(=O)c1ccc(NC(=O)CCl)cc1`, for which the growth is 83.2%.

Take `NC1CCC(Nc2nc(NCc3ccc(-c4cccs4)nc3)c3ncn(C4CCCC4)c3n2)CC1` (stereo unspecified): the growth was -65.8% (active).

With `Cc1ccc(Cn2c(-c3cccs3)nc3ccccc32)cc1`, the growth was 67.5%.

On to `O=C1NC(=S)S/C1=C\c1cccc([N+](=O)[O-])c1`, for which the growth was 106%.

Turning to `CN1CCN(Cc2cc(NC(=O)c3cccc(C#Cc4cccc5[nH]nc(N)c45)c3)cc(C(F)(F)F)c2)CC1`, the growth was 10.8%.

On to `NC(=S)Nc1cccc(O)c1`, for which the growth was 101%.

Take `NC1=CC(=O)C(=O)c2cccnc21`: the growth is 81.3%.

For the compound `Cc1cc(Nc2nc(N3CCN(C)CC3)nc3ccccc23)n[nH]1`, the growth was 90%.

As for `CCn1cc(C(=O)O)c(=O)c2cc(F)c(N3CCN(S(=O)(=O)c4cccc5ccccc45)CC3)cc21`, the growth is 4.79% (active).

As to `Cc1nc(S(=O)(=O)c2ccccc2)c(S(=O)(=O)Cc2ccc([N+](=O)[O-])cc2)o1`, the growth is 78.1%.

Take `O=C(N/N=C/c1cccnc1)c1ccccc1Nc1cccc(C(F)(F)F)c1`: the growth is 74.5%.

For the compound `COc1cc2oc(-c3cccc(NC(=O)c4cc(N)ccc4Cl)c3)cc(=O)c2c(OC)c1OC`, the growth was 95.3%.

In the case of `CCOC(=O)c1cn2c3c(cccc3c1=O)C(=O)/C(=C/c1cccc(Cl)c1Cl)C2`, the growth is 106%.

With `O=c1[nH][n+](-c2ccc(Cl)cc2)no1`, the growth was 93.2%.

For `COc1ccc(-c2cc(-c3ccc(Cl)cc3)nc(SCCCCCCC(=O)NO)n2)cc1`, the growth is 12.7%.

Turning to `COc1cc(C2CC(c3cccc(Nc4ccnc5cc(Cl)ccc45)c3)=NN2C=O)cc(OC)c1OC` (stereo unspecified), the growth is -37.1% (active).

`CCOC(=O)c1sc(-c2ccc(OS(=O)(=O)c3ccc(Br)s3)c(C=O)c2)nc1C`: the growth was 18.1%.

Take `COc1ccc2c(c1)c(-c1nc(N)nnc1-c1c[nH]c3ccccc13)cn2C`: the growth was -9.57% (active).

In the case of `Cc1ccc(-c2nc(N3CCNCC3)c3oc(-c4ccccc4)nc3n2)cc1`, the growth was -31.4% (active).

With `O=C(N/N=C/c1ccc([N+](=O)[O-])cc1)c1ccc2nc(-c3ccc(Cl)cc3)[nH]c2c1`, the growth was -38.9% (active).

Take `N#Cc1cnc2cc(OC[C@@H](O)CO)c(NC(=O)C3CCCC3)cc2c1Nc1ccc(OCc2cccc(F)c2)c(Cl)c1`: the growth is -20.9% (active).

Regarding `O=C(O)C1C2CCC1C(O)C2` (stereo unspecified), the growth is 97.7% and 110%.

With `COc1cc(C(=O)n2nc(-c3cc(OC)c(OC)c(OC)c3)nc2N)cc(OC)c1OC`, the growth is 101%.

Take `CN1CCN(c2ccc(Nc3c4ccccc4nc4ccccc34)cc2)CC1`: the growth is 102%.
